According to the supplement of paper PMC10338343:
± gives the standard deviation. The full ranking holds about 8,200 sequences; the median of “pre-steady-state target cleavage rate” is about 0.024, and the highest 2% start at about 1.3. The sample holds the highest values, similar sequences and a random draw of the others, so the mix is not that of the screen.

System: MIWI (PIWIL1) piRISC loaded with L1MC piRNA (30 nt)
Assay: pre-steady-state target cleavage rate (min^-1); MIWI and MILI are mouse PIWI proteins and EfPiwi is from a freshwater sponge; tags in brackets are library labels; higher = faster piRNA-guided slicing of the target
Conditions: guide: L1MC piRNA 5'p-UAACUAAAUACUAUGCAAGCUGUAGGUCCU
Procedure, shortened: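 In HEPES–potassium acetate buffer at 33 °C, […] transcribed, DNA-blocked target RNA library was mixed with 1 nM active affinity-purified piRISC carrying one synthetic guide, with or without 500 nM GTSF1 partner protein, for 0–8 or 0–960 min. Uncleaved targets were sequenced and normalised to depth and to weakly complementary targets; three trials were pooled and k3 was capped at 0.0001 min^-1. The pre-steady-state cleavage rate followed from a burst-and-steady-state fit.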

[1] = auxiliary factor: 500 nM mouse GTSF1
[2] = auxiliary factor: none (no GTSF1)
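Further: 1 nM active piRISC with 0.1 nM target library at 33 °C single turnover.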

Row | Sequence | pre-steady-state target cleavage rate [1] | pre-steady-state target cleavage rate [2]
1 | UCCACCUACAGCUUGGAUAGUAUUUUCAAA | 0.0295 ± 0.012 | –
2 | UCCUGCAACAGCUUCCAUAGUAUUUAGUUA | 0.0524 ± 0.015 | –
3 | UCCUGGAUGUCGAACCAUUGUAUAUAGUUA | < 0.0001 | –
4 | AGGUCCUACAGCUUGCAUAGUAUUUAGUAA | 0.77 ± 0.055 | 0.0647 ± 0.012
5 | UCCUGGAUGAGCUUGCAUAGUAUUAAGUAA | 0.197 ± 0.036 | 0.0178 ± 0.0055
6 | UCCUGGAACAGCUUGGAUAGUAUUUAGUUA | 1.18 ± 0.043 | 0.0808 ± 0.015
7 | AGCUGCUACAGCUUGCAUAGUAUUUAGUAA | 0.977 ± 0.11 | 0.0202 ± 0.0038
8 | AGCACCUAGAGCUUGCAUAGUAUUUAGUUA | 1.47 ± 0.37 | 0.00468 ± 0.0035
9 | UCCUCGUACAGCUUGCAUAGUAUUUAGUAA | 0.903 ± 0.048 | 0.0263 ± 0.0049
10 | AGGACCUACAGGUAGCAUAGUAUUUAGUUA | 1.04 ± 0.054 | 0.00995 ± 0.0022
11 | AUGACCUACAGCUUGCAUAGUAUUUAGUUA | 1.06 ± 0.03 | 0.0859 ± 0.013
12 | UGGACCUACAGCUUCAUAGUAUUUAGUUA | 1.36 ± 0.077 | 0.0221 ± 0.0047
13 | UGGACCUACACCUUGCUUAGUAUUUAGUUA | 1.1 ± 0.062 | 0.0262 ± 0.0061
14 | UCCAGGAACAGCUUGCAUAGUAUUUAGUAA | 0.57 ± 0.047 | 0.0391 ± 0.0081
15 | UCCUGCUACAGUCUUGCAUAGUAUUUAGUUA | 0.643 ± 0.033 | 0.0274 ± 0.005
16 | AGGACCUACACCUUGCAUAGUAUUAAGUUA | 0.627 ± 0.054 | 0.0334 ± 0.0069
17 | UCCUGCAACAGCUUGGAUAGUAUUUAGUUA | 1.24 ± 0.1 | 0.0688 ± 0.012

Row | Sequence | pre-steady-state target cleavage rate [1] | pre-steady-state target cleavage rate [2]
18 | UCCUGCUACAGCUCUGCAUAGUAUUUAGUUA | 0.851 ± 0.058 | 0.0138 ± 0.003
19 | UGGACCUACAGCUUGCAAAGUAUUUAGUAA | 1.13 ± 0.074 | 0.0219 ± 0.006
20 | UCCUCCUUCAGCUAGCAUAGUAUUUAGUUA | 0.78 ± 0.032 | 0.0147 ± 0.0034
21 | UCCUGGAACAGGUUGCAUAGUAUUUAGAAA | 0.362 ± 0.043 | –
22 | ACGACCUACAGCUUGCAAAGUAUUUAGUUA | 1.56 ± 0.057 | 0.0528 ± 0.011
23 | UCGUCCUACAGCUUGCUUAGUAUUUAGUUA | 1.43 ± 0.047 | 0.0358 ± 0.0073
24 | UCCUCCUUACAGCUUGCAUAGUAUUUAGUUA | 1.3 ± 0.052 | 0.0583 ± 0.011
25 | UCCUGGAUGUCGUUGCAUAGUAUUUAGUUUA | 0.022 ± 0.0057 | 0.00499 ± 0.003
26 | UGGACUCUACAGCUUGCAUAGUAUUUAGUUA | 1.4 ± 0.066 | 0.0856 ± 0.017
27 | AGGACCAACAGCUAGCAUAGUAUUUAGUUA | 1.08 ± 0.052 | 0.038 ± 0.01
28 | UCCUGGUACAGCUUGCAAUGUAUUUAGAAA | 0.0194 ± 0.0063 | –
29 | UCCUCCAACAGCUUGCAUAGUAUUUAGAUA | 0.491 ± 0.042 | 0.0201 ± 0.0048
30 | UCCGCCUACAGCUUGCAUAGUAUUUAGUUA | 1.23 ± 0.05 | 0.0714 ± 0.011
31 | AGCACCAACAGCUUGCAUAGUAUUUAGUUA | 1.03 ± 0.058 | 0.0664 ± 0.011
32 | UCGACCUACAGCUUGCGUAGUAUUUAGUUA | 1.86 ± 0.066 | 0.0695 ± 0.018
33 | UCCUGGAUGUGCUUGGAUACUAUUUAGUUA | 0.031 ± 0.011 | 0.0033 ± 0.0029
34 | UCCUGGAUGUGCAUUGCAUAGUAUUUAGUUA | 0.223 ± 0.023 | 0.0111 ± 0.0032
